In the library only some 2.2% were active in any assay of this set; here they are far more common.
KLF5 inhibitor: KLF5 expression inhibitors, primary screen, DLD-1 cells, luminescence; actives 0.23% (n = 290,000); inhibition, % at 5 µM; AID 1700, 2009; DLD-1 KLF5 promoter-luciferase reporter;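 active = inhibition above a per-plate limit of that plate's mean compound inhibition plus 3 SD, cut at about 60% in these data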;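 note: 0% = DMSO wells and 100% = LY294002 at 200 µM; higher means less KLF5 promoter-driven luciferase light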
IEC-6 cytotox: cytotoxicity in IEC-6 intestinal epithelial cells, primary screen, cytotoxicity control for KLF5 inhibitor project, cell-based, luminescence; actives 0.78% (n = 290,000); IEC-6 cytotoxicity, luminescence viability; inhibition, % at 5 µM;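 note: 0% = plate median of test compound wells and 100% = cytotoxic reference compound wells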
APP transl inh: inhibitors of APP translation via 5'UTR reporter, primary screen, APP 5'UTR luciferase, SH-SY5Y cells; SH-SY5Y APP 5'UTR-luciferase reporter, luminescence; inhibition, % at 2 µM; actives 0.82% (n = 190,000); AID 1285, 2008;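 active = inhibition above a set limit, derived from the sample mean plus 3 SD, cut at about 45% in these data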
aSyn 5UTR inh: MLPCN primary screen, SNCA 5' untranslated region | inhibition, % (tested at 7.5 µM) | alpha-synuclein 5'UTR reporter, inhibitor activity | actives 0.82% (n = 300,000) | AID 1813, 2009; in the data active = inhibition above about 60%;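 note: H4 neuroglioblastoma cells stably carrying SNCA 5'UTR luciferase fusion; 0% = DMSO wells and 100% = positive control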
Ba/F3 V617F tox: reduced viability of JAK2V617F-dependent Ba/F3 cells, primary screen, JAK2V617F inhibitor project, cell-based, Ba/F3 EpoR-JAK2V617F, luminescence | inhibition, % at 5.6 µM | ATP luminescence | actives 1.1% (n = 220,000) | AID 1446, 2008;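 active = inhibition above the campaign mean plus 3 SD over all tested compounds, cut at about 24% in these data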;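 note: cytokine-independent growth of Ba/F3 cells driven by EpoR plus mutant JAK2; 0% = DMSO-treated cells and 100% = JAK inhibitor I control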
BaF3 tox: parental Ba/F3 cell viability inhibition, counter-screen for JAK2V617F inhibitor project, murine pro-B, CellTiter-Glo luminescence; AID 1486, 2009; CellTiter-Glo ATP luminescence; actives 1.1% (n = 220,000); inhibition, % at 5.6 µM;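 active = inhibition above a per-campaign cutoff, the mean inhibition of all tested compounds plus 3 SD, cut at about 27% in these data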;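 note: 0% = DMSO wells and 100% = JAK Inhibitor I control wells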
IEC-6 tox confirm: cytotoxic compounds in IEC-6 epithelial cells, confirmation, cytotoxicity control, cell-based, luminescence; actives 63% (n = 1,900); inhibition, % at 5 µM; shares compounds with IEC-6 cytotox; IEC-6 rat intestinal epithelial viability;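 note: 0% = vehicle and 100% = reference cytotoxic drug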
The depositor's hits bear a star; . = no result shown. Cut-off read from the data, not from the text of the source, unless noted: active = inhibition above about 22%; inactive = the rest.

SMILES | KLF5 inhibitor | IEC-6 cytotox | APP transl inh | aSyn 5UTR inh | Ba/F3 V617F tox | BaF3 tox | IEC-6 tox confirm
COc1ccc(NC(=O)/C(Cl)=C(/Cl)S(=O)Cc2ccc(Cl)cc2)cn1 (centres undefined) | 28 | 42* | 96* | . | 100* | 86* | 56*
Cc1ccc(CCNc2ccc3ccccc3c2)cn1 | -30 | 1 | -10 | 19 | -1 | 5 | .
O=Cc1ccc(Sc2nnc(-c3ccccc3)o2)c([N+](=O)[O-])c1 | -38 | -4 | -5 | -32 | 4 | 5 | .
CSc1cccc(NC(=S)N2CCC(N(C)C3CCCCCC3)CC2)c1 | 3 | 6 | 17 | 1 | 5 | 11 | .
Cc1ccccc1C(=O)Nc1ccc(-c2nc3ccc(C(=O)c4ccccc4)cc3[nH]2)cc1 | -41 | 1 | -24 | 35 | -1 | 0 | .
COc1ccc(C(CCN2CCOCC2)c2c(O)cc(OC)cc2OC)cc1 (centres undefined) | . | . | . | 8 | . | . | .
COc1ccc(COc2cc(-c3cccc(OC)c3)nc3ccc(NC(=O)c4ccc(N(C)C)cc4)cc23)cc1 | 23 | 49* | 11 | 1 | 76* | 75* | 15
COC(=O)c1c(NC(=O)C2CCCCC2)sc2c1CC(C)(C)NC2(C)C | -31 | -11 | . | -23 | . | . | .
Cc1cccc(CSc2cccc3cccnc23)c1 | -48 | 32* | 35 | -103 | 6 | -2 | 37*
O=C(COc1ccc([N+](=O)[O-])cc1)Nc1ccc(C(=O)NCc2cccnc2)cc1 | -22 | 30* | -9 | 14 | 10 | 1 | -6
CCCN1CCC(NCc2cn(C)nc2-c2ccc(Oc3ccccc3)cc2)CC1 | -9 | 36* | . | -33 | 53* | 67* | 43*
Cc1cc2c(cc1C)C(c1ccccc1OC(C)C)CC(=O)N2 (centres undefined) | 27 | 44* | . | -12 | . | . | 31*
COC(=O)C[C@H]1c2cc(F)cc(F)c2S(=O)(=O)N1C1CCN(Cc2ccccc2)CC1 | . | . | . | -3 | . | . | .
Cc1nnc(N/N=C/c2cc(C)n(-c3ccc(F)cc3)c2C)n1N | -12 | 99* | 2 | -1 | 2 | 5 | -4
Cc1cccc(C(=O)Nc2ccccc2SCC2CSc3nc4ccccc4c(=O)n32)c1 (centres undefined) | -26 | 66* | -11 | 38 | -2 | 1 | 44*
Cc1ccccc1NNC(N)=S | -10 | 0 | -22 | 14 | -1 | 4 | .
CCC(CC)C(=O)c1c[nH]c(C(=O)OC)c1 | 11 | 2 | -13 | -9 | 1 | 7 | .
C=CCOC(=O)C1=C(C)NC(SCC(N)=O)=C(C#N)C1c1ccc(C)cc1 (centres undefined) | -7 | -4 | . | 8 | -1 | 1 | .
Cc1cccc(N2CCN(C(=O)c3ccc(Cl)c(NC4=NC5CS(=O)(=O)CC5S4)c3)CC2C)c1 (centres undefined) | -23 | -7 | . | 10 | . | . | .
O=C(Cc1cccc(C(F)(F)F)c1)NCC(=O)Nc1cc(Cl)ccc1Cl | -21 | -3 | . | 1 | . | . | .
CN(C)c1ccc(/C=C/c2cc[n+]([O-])cc2)cc1 | -36 | 0 | -49 | -114 | 0 | -1 | .
CN1CCN(c2ccc(-c3ccnn3C(=O)Nc3cccc(C(F)(F)F)c3)cc2)CC1 | -57 | 2 | -39 | -114 | 0 | 3 | .
Cc1nn2c(NCCN(C)C)c3c(nc2c1-c1ccccc1)CCCC3 | -3 | 25* | . | . | 7 | 4 | 1
NC(=S)NNc1c(F)c(F)c(F)c(F)c1F | 23 | 49* | 18 | 20 | 30* | 35* | -9
Cc1ccc2oc(C(=O)N3CCC(O)(c4ccccc4)CC3)c(C)c2c1 | -2 | -1 | . | -8 | . | . | .
SMILES | KLF5 inhibitor | IEC-6 cytotox | APP transl inh | aSyn 5UTR inh | Ba/F3 V617F tox | BaF3 tox | IEC-6 tox confirm
COc1ccc(-n2c(SCC(=O)Nc3ncc(Cl)cc3Cl)nc3ccccc32)cc1 | 41 | 69* | -10 | 30 | 4 | 7 | 39*
O=C(COc1ccc(Cl)cc1)Nc1ccc(N2CCN(C(=O)c3ccco3)CC2)cc1 | 2 | -2 | 9 | -4 | 0 | 6 | .
O=S(=O)(c1ccc2c(c1)nc(COc1ccc(Cl)cc1)n2CC1CCCO1)N1CCOCC1 (centres undefined) | -15 | 37* | -4 | 38 | 33* | 56* | -8
Cc1ccccc1CNc1ncnc2cc(Cl)ccc12 | -3 | 9 | . | -2 | . | . | .
COc1ccc(S(=O)(=O)Cc2ccc(C(=O)N3CCN(c4cccc(C)c4C)CC3)o2)cc1 | -8 | 2 | -14 | 7 | 1 | 5 | .
COc1ccc(N2C(N)=NC(N)=NC2(C)C)cc1 | -15 | 53* | 8 | 81* | 98* | 99* | 8

Assay outcomes (PubChem)
